Compound activity: PubChem BioAssay, National Center for Advancing Translational Sciences (NCATS)
An excerpt weighted towards active compounds, which were near 9% of everything screened.
12-LOX inh: inhibitors of human 12S-lipoxygenase ALOX12; P18054; purified 12hLO, xylenol orange hydroperoxide absorbance; Potency, µM (doses to about 108 µM), actives largely listed as inhibitors; hit rate 1.1% among 580,000; AID 1671190
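Hydroperoxide product was detected by ferrous iron/xylenol orange as the 573 to 405 nm absorbance ratio. Arachidonic acid at 40 uM (final) was turned over for 30 min at room temperature by 150 nM human 12hLO, pH 7.0 Hepes buffer, after 15 min compound preincubation.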
BAZ2B block: blocks human BAZ2B; Potency, µM (top dose mostly 114 µM), usual class: inhibitors; Q9UIF8; AlphaScreen BAZ2B-H3K14Ac peptide displacement; hit rate 4.4% among 360,000; further: nearly all actives have a fitted effect of over 60% in size
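BAZ2B (50 nM) with biotin-H3(5-23)K14Ac peptide (50 nM) in PBS pH 7.4, 0.01% Tween-20, preformed 30 min, then compound 30 min at room temperature; top concentration 110uM. AlphaScreen streptavidin donor/nickel chelate acceptor beads (10 ug/mL final), 20 min dark, signal read.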
PLK1 PBD block: blocks phosphopeptide binding to human PLK1 polo-box domain | Plk1 PBD binding of FITC phosphopeptide, fluorescence polarization | P53350 | Potency, µM, most hits filed as inhibitors | hit rate 2.8% among 360,000; further: series mostly up to about 57 µM; nearly all actives have a fitted effect of over 65% in size
JMJD2A Tudor: JMJD2A Tudor domain (human) inhibition; O75164; AlphaScreen JMJD2A-Tudor / H3K4me3 peptide binding; Potency, µM (top dose mostly 114 µM), usual class: inhibitors; hit rate 4.4% among 390,000; AID 504339; further: nearly all actives have a fitted effect of over 50% in size
G9a block: blocks human histone lysine methyltransferase G9a; hit rate 8.8% among 350,000; G9a H3K9 monomethylation, AlphaScreen, 2 h; AID 504332; Potency, µM (titrated, usually from 102 µM), usual class: inhibitors; further: nearly all actives have a fitted effect of over 75% in size
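Using a bead-based AlphaScreen, monomethylated H3K9 product from 2 h room-temperature reactions (G9a 20 nM, peptide 500 nM, SAM 20 uM) was detected with 0.5 ug/mL rabbit anti-H3K9me1 antibody.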
HP1b binding inh: HP1-beta chromodomain-methylated histone interaction inhibition. P83916. AlphaScreen HP1-beta / biotin-H3K9me3 peptide binding. Potency, µM (doses to about 114 µM), most hits filed as inhibitors. hit rate 0.56% among 390,000. AID 540317; further: nearly all actives have a fitted effect of over 70% in size
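AlphaScreen: HP1-beta (50 nM) preformed 30 min with biotin-H3(1-18)K9me3 peptide (50 nM) in PBS pH 7.4, 0.01% Tween-20. Compound added for 30 min at RT, then streptavidin donor/nickel chelate acceptor beads (10 ug/mL) for 30 min.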
Of the large screens only hits and unclear results are named; the others gave an inactive call; ! = a repeat was not active. The call rests on the fitted dose curve; in most records, active means well fitted curve in the direction sought with a large enough effect; inconclusive means small, poorly fitted or top-dose-only effect, or another doubt; inactive means no such curve, though single readings can be large; an effect the other way counts as inactive or inconclusive.

Cc1cccc(Nc2nc(-c3ccccc3)nc3ccccc23)c1	none (no result: PLK1 PBD block)
O=C(NCCc1c[nH]c2ccccc12)C1CCC(Cn2c(=S)[nH]c3ccccc3c2=O)CC1 (stereo not drawn)	none
O=C(O)c1c2c(nc3ccccc13)/C(=C/c1cccc([N+](=O)[O-])c1)CCC2	12-LOX inh 40µM
CC(NC(=S)NC1CCCCC1)c1ccccc1 (stereo not drawn)	none
CC/C=C\C/C=C\C/C=C\CCCCCCCC(=O)O	PLK1 PBD block inconclusive, G9a block 18µM!
O=C1C=CC(=O)N1c1ccccn1	JMJD2A Tudor 89µM, HP1b binding inh inconclusive (no result: BAZ2B block, G9a block)
COc1ccc(CN2CCNc3cnc(OCc4cccnc4)cc3C2)cn1	none (no result: BAZ2B block, PLK1 PBD block, JMJD2A Tudor, G9a block, HP1b binding inh)
Cc1ccc(-c2nnn(CC(=O)N(Cc3cccs3)C(C(=O)NC(C)(C)C)c3ccco3)n2)o1 (stereo not drawn)	G9a block 18µM
CCOCC(=O)Nc1cccc(-c2nc3cccnc3s2)c1C	none
CN(CC(=O)Nc1ccc(S(N)(=O)=O)cc1)c1ccccc1	none
OC(COC(c1ccc(Cl)cc1)c1ccc(Cl)cc1)CN1CCN(c2ccccn2)CC1 (stereo not drawn)	12-LOX inh inconclusive, BAZ2B block 50µM, JMJD2A Tudor inconclusive, G9a block inconclusive
Cc1ccc(S(=O)(=O)c2nc(C(C)(C)C)oc2N2CCOCC2)cc1	PLK1 PBD block inconclusive, JMJD2A Tudor 35.5µM, G9a block 8.91µM, HP1b binding inh 50.1µM
O=C(c1ccc(Cl)cc1)N1CCC(N2CCC(C(=O)N3CCOCC3)CC2)CC1	none
O=C(C#Cc1ccccc1)c1ccco1	PLK1 PBD block 3.4µM, G9a block 40µM
CNC(=O)[C@@H]1CN(C(=O)Cc2c(C)noc2C)C[C@H]1c1nc(C)no1	none (no result: BAZ2B block, PLK1 PBD block, JMJD2A Tudor, G9a block, HP1b binding inh)
COc1ccc(N(C(C)C(=O)N2CCCC2)S(C)(=O)=O)cc1 (stereo not drawn)	none
Cc1ccc(-n2ncc3c2CC(C)(C)CC3NC(=O)c2ccncc2)cc1 (stereo not drawn)	none
CN(Cc1ccc2nonc2c1)Cc1nc(Cc2cccc(F)c2)no1	none (no result: G9a block)
O=C1/C(=C\c2ccco2)SC(=S)N1c1ccc(O)cc1	12-LOX inh inconclusive, BAZ2B block 35µM, JMJD2A Tudor inconclusive, G9a block 40µM
CCOc1cc(/C=N\NC(=O)OC)ccc1OC(=O)c1ccco1	none
COc1ccc(Cc2nc3ccccc3n2CC(=O)N/N=C/c2ccc(C)cc2O)cc1OC	BAZ2B block 56.2µM, JMJD2A Tudor inconclusive, G9a block inconclusive
CCOC(=O)C1CCN(CC(=O)Nc2cc(C)nn2-c2nc3ccccc3s2)CC1	none
COCCN(C(=O)COC(=O)CNC(=O)c1cccs1)c1c(N)n(Cc2ccccc2)c(=O)[nH]c1=O	12-LOX inh inconclusive, G9a block 11µM
Cc1[nH]n(-c2ccccc2)c(=S)c1C=Nc1ccc([N+](=O)[O-])cc1	12-LOX inh inconclusive, BAZ2B block 10µM, PLK1 PBD block 2.7µM, JMJD2A Tudor 1.8µM, G9a block 0.89µM, HP1b binding inh inconclusive
COCCN(C(=O)Cc1cccs1)c1nnc(-c2ccncc2)s1	12-LOX inh inconclusive, BAZ2B block 79µM, G9a block inconclusive
O=C(O)CCc1ccc(-c2cccs2)n1CC1CCCO1 (stereo not drawn)	JMJD2A Tudor inconclusive, G9a block 18µM
NC(=O)c1cccc(-c2noc(-c3ccccc3F)n2)c1	none (no result: PLK1 PBD block)
Cc1cc(C)c2oc(-c3ccc(C)c(NC(=O)/C=C/c4ccco4)c3)nc2c1	12-LOX inh 50µM, BAZ2B block inconclusive, JMJD2A Tudor 56µM, G9a block 10µM, HP1b binding inh inconclusive (no result: PLK1 PBD block)
CCCc1ccc(C(C)NC(=S)NCc2ccc(F)cc2)cc1 (stereo not drawn)	12-LOX inh 32µM
CCOc1cc(C(=O)OCC(=O)Nc2ncc(Cl)c(C)c2Cl)ccc1OCC(=O)N1CCOCC1	G9a block 45µM
Cc1cccc(CN2CCSCC2)c1	12-LOX inh inconclusive, BAZ2B block inconclusive, JMJD2A Tudor 20µM, G9a block inconclusive, HP1b binding inh inconclusive
Clc1ccc(-c2cnnc(-c3ccccn3)n2)cc1	JMJD2A Tudor 10µM (no result: BAZ2B block, G9a block)
CCN(CC)CCCn1c(C)c(C)c2c1ncn1nc(-c3cccs3)nc21	none (no result: BAZ2B block, PLK1 PBD block, JMJD2A Tudor, G9a block, HP1b binding inh)
